# Source: PubChem BioAssay (Tox21)
# “And” between values parts separate entries of the source, which are not always exact repeats. Identical values can stand only once. Records with an inconclusive call do not appear. Entries that show only a call come without a potency. The source holds several records for some structures; these can differ, active in one and inactive in another. The source made the active and inactive calls. Unless noted, calls come from the whole dose curve.
# What was measured:
# [1] = qHTS assay to identify small molecule antagonists of the sonic hedgehog signaling (Shh) pathway (AID 1259369); note: nearly all actives have a fitted effect of over 45% in size; note: potency is the fitted concentration of half-maximal effect
# Method in brief: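 Conditioned medium drives Shh signalling in 3T3Gli1-Luc cells; compounds in DMSO co-applied, 24hr at 37 C, then luciferase luminescence.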
# [2] = qHTS assay to identify small molecule agonists of the androgen receptor (AR) signaling pathway in the presence of an antagonist - cell viability counter screen (AID 1259379; active = well fitted curve in the direction sought with a large enough effect in the repeat runs; an effect the other way counts as inactive or inconclusive;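 note: MDA-kb2 human breast cancer cells carrying an MMTV luciferase reporter; series mostly up to about 92 µM; nearly all actives have a fitted effect of over 25% in size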)
# Method in brief: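 A CellTiter-Fluor read-out measured viability of MDA-kb2 reporter cells (MMTV promoter with AR and GR response elements). Treatment: nilutamide 3.0uM final with compounds at 15 concentrations, 16 hr, 37C, 0% CO2.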
# [3] = qHTS assay to identify small molecule agonists of the estrogen receptor beta (ER-beta) signaling pathway - cell viability counter screen (AID 1259380; active = well fitted curve in the direction sought with a large enough effect in the repeat runs; an effect the other way counts as inactive or inconclusive; note: nearly all actives have a fitted effect of over 30% in size; note: potency is the fitted concentration of half-maximal effect)
# Method in brief: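 Cells used were ER-beta-UAS-bla HEK293T in medium with 2% charcoal-stripped FBS. They were treated for 16 hr at 37C. Viability came from CellTiter-Glo luminescence.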
# [4] = qHTS assay to identify small molecule antagonists of the estrogen receptor beta (ER-beta) signaling pathway - cell viability counter screen (AID 1259382; active = well fitted curve in the direction sought with a large enough effect in the repeat runs; an effect the other way counts as inactive or inconclusive; note: nearly all actives have a fitted effect of over 55% in size; note: potency is the fitted concentration of half-maximal effect)
# Method in brief: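 Agonist-stimulated (1nM E2) ER-beta-UAS-bla HEK293T cells are incubated with library compounds for 16 hr at 37C. Cell viability is then assessed in the reporter-assay wells by adding CellTiter-Glo and reading luminescence after 30 min.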
# [5] = qHTS assay to identify small molecule agonists or antagonists of the thyroid stimulating hormone receptor (TSHR) signaling pathway - wild type cell line counter screen (AID 1259384)
# Method in brief: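 Wild-type Hek293 cells, 800/well, 18 h at 37C, then compound with Ro20-1724 for 30 min RT. cAMP by HTRF (cAMP-d2/anti-cAMP cryptate), 1 h RT, fluorescence read. 15 concentrations, triplicates.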
# [6] = target: Thyrotropin receptor (Homo sapiens) (UniProt P16473); test: qHTS assay to identify small molecule antagonists of the thyroid stimulating hormone receptor (TSHR) signaling pathway (AID 1259385); note: nearly all actives have a fitted effect of over 20% in size
# Chain of Thyrotropin receptor (Homo sapiens) (P16473 whole entry, looked up): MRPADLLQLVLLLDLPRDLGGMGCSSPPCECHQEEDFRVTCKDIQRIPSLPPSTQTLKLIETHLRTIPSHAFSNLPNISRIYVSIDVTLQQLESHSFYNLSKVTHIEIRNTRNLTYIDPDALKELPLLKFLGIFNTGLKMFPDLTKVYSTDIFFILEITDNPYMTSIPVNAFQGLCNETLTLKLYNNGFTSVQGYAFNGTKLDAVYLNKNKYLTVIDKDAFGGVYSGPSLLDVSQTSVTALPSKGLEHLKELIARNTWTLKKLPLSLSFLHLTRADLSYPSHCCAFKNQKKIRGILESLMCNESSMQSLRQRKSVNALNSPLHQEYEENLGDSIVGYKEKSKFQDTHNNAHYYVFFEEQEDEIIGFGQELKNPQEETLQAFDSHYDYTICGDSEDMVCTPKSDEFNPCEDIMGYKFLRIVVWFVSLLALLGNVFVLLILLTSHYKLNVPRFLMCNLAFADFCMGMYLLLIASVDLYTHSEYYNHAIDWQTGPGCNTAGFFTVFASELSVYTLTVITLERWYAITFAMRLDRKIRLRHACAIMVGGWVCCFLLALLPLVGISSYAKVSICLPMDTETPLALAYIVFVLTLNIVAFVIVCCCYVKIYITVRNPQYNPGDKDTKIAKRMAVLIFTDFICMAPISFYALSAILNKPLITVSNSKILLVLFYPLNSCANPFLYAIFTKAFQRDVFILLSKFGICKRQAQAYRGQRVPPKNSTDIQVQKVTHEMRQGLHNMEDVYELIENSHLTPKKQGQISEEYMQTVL
# Method in brief: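 TSHR-HEK293 cells (800/well) plated 18 h, then compounds with Ro20-1724 and TSH at 1.5 ng/mL final, 30 min at room temperature. cAMP quantified by HTRF (cAMP-d2/anti-cAMP-cryptate, 1 h); 15 concentrations in triplicate.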
# [7] = target: Androgen receptor (Homo sapiens) (UniProt P10275); test: qHTS assay to identify small molecule agonists of the androgen receptor (AR) signaling pathway in the presence of an antagonist (AID 1259381); note: nearly all actives have a fitted effect of over 15% in size
# Chain of Androgen receptor (Homo sapiens) (P10275 whole entry, looked up): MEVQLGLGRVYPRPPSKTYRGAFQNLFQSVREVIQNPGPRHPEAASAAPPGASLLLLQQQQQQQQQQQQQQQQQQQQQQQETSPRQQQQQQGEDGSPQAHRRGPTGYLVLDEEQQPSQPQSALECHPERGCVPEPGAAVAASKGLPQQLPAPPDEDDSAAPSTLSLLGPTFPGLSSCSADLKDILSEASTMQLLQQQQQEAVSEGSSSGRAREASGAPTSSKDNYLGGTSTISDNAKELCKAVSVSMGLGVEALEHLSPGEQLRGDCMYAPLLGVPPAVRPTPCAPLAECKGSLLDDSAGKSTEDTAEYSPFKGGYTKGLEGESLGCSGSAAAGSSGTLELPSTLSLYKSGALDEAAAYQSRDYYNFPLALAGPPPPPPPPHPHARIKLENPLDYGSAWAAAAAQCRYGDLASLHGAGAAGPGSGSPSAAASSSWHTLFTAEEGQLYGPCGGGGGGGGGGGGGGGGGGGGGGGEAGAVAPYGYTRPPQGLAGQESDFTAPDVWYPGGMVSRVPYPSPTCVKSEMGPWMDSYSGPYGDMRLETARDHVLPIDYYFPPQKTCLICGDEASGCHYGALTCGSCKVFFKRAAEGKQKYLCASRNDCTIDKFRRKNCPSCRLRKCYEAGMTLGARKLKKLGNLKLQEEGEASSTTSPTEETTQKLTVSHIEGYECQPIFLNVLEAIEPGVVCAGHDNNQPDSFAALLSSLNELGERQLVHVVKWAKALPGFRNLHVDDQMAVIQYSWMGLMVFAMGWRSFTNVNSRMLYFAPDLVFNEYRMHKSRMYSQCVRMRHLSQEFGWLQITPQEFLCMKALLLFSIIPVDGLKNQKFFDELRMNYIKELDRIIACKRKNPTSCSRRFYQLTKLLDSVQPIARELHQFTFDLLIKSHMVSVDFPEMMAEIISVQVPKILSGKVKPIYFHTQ
# Method in brief: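 Using human MDA-kb2 cells with an MMTV promoter–luciferase construct (AR and GR response elements), agonist activity is scored under 3.0uM nilutamide (final) co-treatment; 16hr incubation, 37C, luminescence readout via ONE-Glo.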
# [8] = target: Estrogen receptor (Homo sapiens) (UniProt P03372); test: qHTS assay to identify small molecule agonists of the estrogen receptor alpha (ER-alpha) signaling pathway in the presence of an antagonist (AID 1259383); note: top concentration of the series differs between compounds; nearly all actives have a fitted effect of over 15% in size
# Chain of Estrogen receptor (Homo sapiens) (P03372 whole entry, looked up): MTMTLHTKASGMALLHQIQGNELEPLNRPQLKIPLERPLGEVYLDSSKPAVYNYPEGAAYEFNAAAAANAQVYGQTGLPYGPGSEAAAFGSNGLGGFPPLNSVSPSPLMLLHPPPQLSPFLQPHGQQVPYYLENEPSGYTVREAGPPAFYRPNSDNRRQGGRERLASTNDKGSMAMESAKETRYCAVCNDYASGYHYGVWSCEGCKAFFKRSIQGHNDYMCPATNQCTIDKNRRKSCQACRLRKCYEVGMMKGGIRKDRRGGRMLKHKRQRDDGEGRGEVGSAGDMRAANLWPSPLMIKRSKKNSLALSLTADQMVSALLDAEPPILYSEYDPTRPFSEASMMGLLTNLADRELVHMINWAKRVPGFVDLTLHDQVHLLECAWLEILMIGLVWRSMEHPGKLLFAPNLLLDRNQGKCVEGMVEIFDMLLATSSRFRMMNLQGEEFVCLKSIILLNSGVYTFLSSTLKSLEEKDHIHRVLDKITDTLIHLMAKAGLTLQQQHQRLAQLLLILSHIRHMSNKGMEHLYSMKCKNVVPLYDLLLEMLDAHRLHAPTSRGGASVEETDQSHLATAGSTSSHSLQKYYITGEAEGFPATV
# Method in brief: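 Using VM7Luc4E2 cells seeded 24hr before treatment, antagonist ICI-182,780 (10.0nM final) was added, followed by compounds at 15 concentrations. Plates incubated 22hr; ONE-Glo luminescence quantified reporter activity.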
# [9] = target: Estrogen receptor beta (Homo sapiens) (UniProt Q92731); test: qHTS assay to identify small molecule agonists of the estrogen receptor beta (ER-beta) signaling pathway (AID 1259377; active = well fitted activation curve with a large enough effect in the signal ratio in the repeat runs, not every such curve was filed as active; the % refers to the signal ratio)
# Chain of Estrogen receptor beta (Homo sapiens) (Q92731 whole entry, looked up): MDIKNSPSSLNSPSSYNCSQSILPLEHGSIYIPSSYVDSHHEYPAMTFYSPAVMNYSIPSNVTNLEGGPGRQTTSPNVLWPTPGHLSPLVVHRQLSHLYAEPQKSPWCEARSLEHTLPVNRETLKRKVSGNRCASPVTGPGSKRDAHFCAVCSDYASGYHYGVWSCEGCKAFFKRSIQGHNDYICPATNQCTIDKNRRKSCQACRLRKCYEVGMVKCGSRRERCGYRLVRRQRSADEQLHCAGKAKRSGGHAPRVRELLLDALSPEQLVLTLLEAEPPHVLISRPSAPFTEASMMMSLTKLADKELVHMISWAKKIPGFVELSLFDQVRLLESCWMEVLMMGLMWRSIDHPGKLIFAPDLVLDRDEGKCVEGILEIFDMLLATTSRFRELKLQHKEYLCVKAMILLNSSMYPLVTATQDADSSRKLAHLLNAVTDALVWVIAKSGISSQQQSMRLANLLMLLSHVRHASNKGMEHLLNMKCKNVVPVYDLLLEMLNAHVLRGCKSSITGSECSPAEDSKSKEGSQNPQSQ
# Method in brief: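 ER-beta-UAS-bla HEK293T (GripTite) cells carrying a UAS-driven beta-lactamase reporter, in medium with 2% charcoal-stripped FBS, were exposed to compounds for 16 hr at 37C; LiveBLAzer B/G FRET substrate was then added and fluorescence read after 2 hours at room temperature.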
# [10] = target: Estrogen receptor beta (Homo sapiens) (UniProt Q92731); test: qHTS assay to identify small molecule antagonists of the estrogen receptor beta (ER-beta) signaling pathway (AID 1259378; active = well fitted inhibition curve with a large enough effect in the signal ratio in the repeat runs, not every such curve was filed as active; the % refers to the signal ratio)
# Method in brief: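 ER-beta-UAS-bla HEK293T cells in 2% charcoal-stripped FBS medium treated with compound plus 1nM final 17-beta-estradiol for 16 hr at 37C. Beta-lactamase reporter read by FRET substrate fluorescence after 2 hours at room temperature.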
Structure (SMILES),Potency [1],Potency [2],Potency [3],Potency [4],outcome [5],outcome [6],Potency [7],Potency [8],Potency [9],Potency [10]
CCOc1cc(C=O)ccc1O,inactive,inactive,inactive,inactive,inactive,inactive,,,,
C1=Cc2cccc3cccc1c23,inactive,inactive,inactive,inactive,inactive,inactive,,,,
Cc1ccc(OP(=O)(Oc2ccc(C)cc2)Oc2ccc(C)cc2)cc1,inactive,inactive,,inactive,inactive,inactive,,,,
c1cc(OCC2CO2)ccc1Cc1ccc(OCC2CO2)cc1 (centres undefined),19.4 µM (active) and 21.7 µM (active),inactive,48.6 µM (active),48.8 µM (active) and inactive,inactive,inactive,inactive,inactive,,
CCCCOCCOP(=O)(OCCOCCCC)OCCOCCCC,,inactive,24.4 µM (active),,inactive,inactive,,inactive,inactive,inactive
c1ccc(-c2cccc(-c3ccccc3)c2)cc1,inactive,inactive,,inactive,inactive,inactive,,inactive,,
C[C@]12CCC(=O)C(O)=C1CC[C@@H]1[C@@H]2CC[C@]2(C)C(=O)CC[C@@H]12,,inactive,,inactive,,,,inactive,,
Clc1nc(Cl)nc(Cl)n1,inactive,inactive,,inactive,,,,inactive,,
CC(C)(c1cc(Cl)c(O)c(Cl)c1)c1cc(Cl)c(O)c(Cl)c1,30.6 µM (active) and 34.4 µM (active),inactive,,inactive,inactive,inactive,,,,
Oc1c(Cl)c(Cl)c(Cl)c(Cl)c1Cl,inactive,inactive,inactive,inactive,inactive,inactive,,inactive,,
N#CCCCl,inactive,inactive,inactive,inactive,inactive,inactive,,,,
COc1ccc(C=O)cc1,inactive,inactive,inactive,inactive,inactive,inactive,,inactive,,
CCN(CC)C(=O)SCc1ccc(Cl)cc1,inactive,inactive,,inactive,inactive,,,inactive,,
CCN(CC)C(=O)/C(Cl)=C(\C)OP(=O)(OC)OC,inactive,inactive,inactive,inactive,inactive,inactive,inactive,inactive,,
N#Cc1cc(Br)c(O)c(Br)c1,15.3 µM (active) and 7.41 µM (active),inactive,,inactive,inactive,inactive,inactive,inactive,,
CCN(CC)N=O,inactive,inactive,,inactive,inactive,inactive,,,,
c1ccc(N=Nc2ccccc2)cc1,inactive,inactive,inactive,inactive,inactive,inactive,,,,
COP(=O)(OC)OC,inactive,inactive,inactive,inactive,inactive,inactive,inactive,inactive,,
COc1ccc(C(CN(C)C)C2(O)CCCCC2)cc1 (centres undefined),inactive,inactive,inactive,inactive,inactive,inactive,,,,
NCc1cccnc1,inactive,inactive,inactive,inactive,inactive,inactive,,inactive,,
S=C1NCCN1,inactive,inactive,inactive,inactive,inactive,inactive,,,,
O=P(O)(O)CCCl,inactive,inactive,,inactive,inactive,inactive,,inactive,,
Oc1cc(Cl)ccc1Cl,inactive,inactive,inactive,inactive,inactive,inactive,,,,
C=CCc1ccc2c(c1)OCO2,inactive,inactive,inactive,inactive,inactive,inactive,,,,
CCCCCCOC(=O)c1ccccc1C(=O)OCCCCCC,inactive,inactive,,inactive,inactive,inactive,,inactive,,
O=C(O)CC[N+](=O)[O-],inactive,inactive,,inactive,,,inactive,,,
CC(C)=CC1C(C(=O)OCc2coc(Cc3ccccc3)c2)C1(C)C (centres undefined),24.4 µM (active) and 30.6 µM (active),inactive,,inactive,inactive,,,inactive,,
CNC(=O)Oc1cccc2c1OC(C)(C)O2,inactive,inactive,inactive,inactive,inactive,inactive,,inactive,,
CCCCCc1cc(O)cc(O)c1,24.4 µM (active) and 19.3 µM (active),inactive,inactive,inactive,inactive,inactive,,,,
